Inconclusive results are not listed. Activity calls are given as the source filed them. The call rests on the fitted dose curve; in most records, active means well fitted curve in the direction sought with a large enough effect; inconclusive means small, poorly fitted or top-dose-only effect, or another doubt; inactive means no such curve, though single readings can be large; an effect the other way counts as inactive or inconclusive.

Our source for the Potency values is PubChem BioAssay (NCATS).

Assay [1] is described as follows: qHTS of pediatric cancer cell lines to identify multiple opportunities for drug repurposing: Primary screen for SK-N-SH cells (AID 1347098). Further: nearly all actives have a fitted effect of over 65% in size. In short, it runs like this:
(§1)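 Cells (500-1,000/well) rested 5 h, then received compounds for 48 h; metabolically active cells were measured by CellTiter-Glo luminescence. Final concentrations spanned up to 46 µM (MIPE, 11-point) or 0.59 nM-46 µM (NPC, 8-point) in primary screens, 11-point in follow-ups.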

The nature of assay [2]: qHTS of pediatric cancer cell lines to identify multiple opportunities for drug repurposing: Primary screen for NB1643 cells (AID 1347099). Further: nearly all actives have a fitted effect of over 50% in size. In short, it runs like this: (§2)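 Cells seeded at 500-1,000 cells/well in growth media, rested 5 hours at 37 degrees C, 5% CO2, then dosed; MIPE compounds at 11-point (from 0.78 nM) and NPC at 8-point (from 0.59 nM) final concentrations. Viability by CellTiter-Glo luminescence after 48 hours.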

Assay [3] can be described thus: qHTS of pediatric cancer cell lines to identify multiple opportunities for drug repurposing: Primary screen for Rh18 cells (AID 1347102). Further: nearly all actives have a fitted effect of over 65% in size. In short, it runs like this: (§3)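 Cells (500-1,000/well) in growth media were settled 5 h at 37 degrees C, then given compounds for 48 h. Viability was read as CellTiter-Glo luminescence. Primary runs used MIPE at 11 points (0.78 nM-46 µM) and NPC at 8 points (0.59 nM-46 µM); follow-ups used 11 points.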

Assay [4] can be described thus: qHTS of pediatric cancer cell lines to identify multiple opportunities for drug repurposing: Primary screen for RD cells (AID 1347104). Further: nearly all actives have a fitted effect of over 55% in size. In short, it runs like this: as §2
The nature of assay [5]: qHTS of pediatric cancer cell lines to identify multiple opportunities for drug repurposing: Primary screen for MG 63 (6-TG R) cells (AID 1347105). Further: nearly all actives have a fitted effect of over 50% in size. In short, it runs like this:
as §2

Assay [6] is described as follows: qHTS of pediatric cancer cell lines to identify multiple opportunities for drug repurposing: Primary screen for control Hh wild type fibroblast cells (AID 1347106). Further: nearly all actives have a fitted effect of over 55% in size. In short, it runs like this:
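Viability after 48 h compound treatment at 37C, 500-1,000 cells/well, read as ATP luminescence with CellTiter-Glo. Primary screens used 11-point (MIPE, 0.78 nM-46 µM) or 8-point (NPC, 0.59 nM-46 µM) final concentrations; follow-up screens used 11-point dilutions.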

Assay [7] can be described thus: qHTS of pediatric cancer cell lines to identify multiple opportunities for drug repurposing: Primary screen for Rh30 cells (AID 1347107). Further: nearly all actives have a fitted effect of over 75% in size. In short, it runs like this:
as §3

Assay [8] is described as follows: qHTS of pediatric cancer cell lines to identify multiple opportunities for drug repurposing: Primary screen for Rh41 cells (AID 1347108). Further: nearly all actives have a fitted effect of over 70% in size. In short, it runs like this: as §2
Assay [9] can be described thus: qHTS of pediatric cancer cell lines to identify multiple opportunities for drug repurposing: Confirmatory screen for NB1643 cells (AID 1347109). Further: nearly all actives have a fitted effect of over 45% in size. In short, it runs like this: as §3
Assay [10] is described as follows: qHTS of pediatric cancer cell lines to identify multiple opportunities for drug repurposing: Confirmatory screen for BT-12 cells (AID 1347112). Further: nearly all actives have a fitted effect of over 55% in size. In short, it runs like this: as §3
Assay [11] is described as follows: qHTS of pediatric cancer cell lines to identify multiple opportunities for drug repurposing: Confirmatory screen for LAN-5 cells (AID 1347113). Further: nearly all actives have a fitted effect of over 65% in size. In short, it runs like this:
as §3

The nature of assay [12]: qHTS of pediatric cancer cell lines to identify multiple opportunities for drug repurposing: Confirmatory screen for DAOY cells (AID 1347114). Further: nearly all actives have a fitted effect of over 65% in size. In short, it runs like this:
(§4)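 Viability measured as metabolically active cells via CellTiter-Glo luminescence following 48 hours of compound exposure, 11-point dilutions in confirmatory testing. 500-1,000 cells/well plated 5 hours before dosing; controls were DMSO and 2.3 µM bortezomib.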

Assay [13] can be described thus: qHTS of pediatric cancer cell lines to identify multiple opportunities for drug repurposing: Confirmatory screen for NB-EBc1 cells (AID 1347115).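 Further: cells exposed to compound for 48 h before the viability read; nearly all actives have a fitted effect of over 45% in size.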 In short, it runs like this: as §3
Assay [14] can be described thus: qHTS of pediatric cancer cell lines to identify multiple opportunities for drug repurposing: Primary screen for BT-12 cells (AID 1347101). Further: nearly all actives have a fitted effect of over 25% in size. In short, it runs like this: as §1
Assay [15] in a line: qHTS of pediatric cancer cell lines to identify multiple opportunities for drug repurposing: Primary screen for OHS-50 cells (AID 1347103). Further: nearly all actives have a fitted effect of over 40% in size. In short, it runs like this: as §1
A short description of assay [16]: qHTS of pediatric cancer cell lines to identify multiple opportunities for drug repurposing: Confirmatory screen for A673 cells (AID 1347110). In short, it runs like this: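 Viability was read as ATP luminescence (CellTiter-Glo) after 48 h of compound exposure at 37 C in A673 cells seeded at 500-1,000/well. Titrations reached 46 uM final, with 11 points in the confirmatory screen. Concentration-response curves were fitted directly.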

Assay [17] is described as follows: qHTS of pediatric cancer cell lines to identify multiple opportunities for drug repurposing: Confirmatory screen for SK-N-MC cells (AID 1347111).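 Further: cells exposed to compound for 48 h before the readout; nearly all actives have a fitted effect of over 70% in size.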 In short, it runs like this:
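Metabolically active cells were quantified by ATP-dependent luminescence (CellTiter-Glo, 15 min at room temperature) following 48 h treatment. Cells had been plated at 500-1,000 per well and settled for 5 h beforehand.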

The nature of assay [18]: qHTS of pediatric cancer cell lines to identify multiple opportunities for drug repurposing: Confirmatory screen for SJ-GBM2 cells (AID 1347116). Further: nearly all actives have a fitted effect of over 60% in size. In short, it runs like this: as §4
Assay [19] is described as follows: qHTS of pediatric cancer cell lines to identify multiple opportunities for drug repurposing: Primary screen for LAN-5 cells (AID 1347100). In short, it runs like this:
as §3
Potency means the concentration at half of the fitted maximal effect.

As to `CC=CC1=C(C(=O)O)N2C(=O)[C@H](NC(=O)[C@H](N)c3ccc(O)cc3)[C@@H]2SC1`, the results for the Potency in assay [1] and in assay [2] were 19.2 µM (active) and 20.9 µM (active), respectively. Further, the Potency entry in assay [3], in assay [4], in [5], in assay [6], in assay [7] and in assay [8] was “inactive” throughout. In addition, the Potency entry in assay [9], in [10], in assay [11], in assay [12] and in assay [13] was “inactive” each time.
Take `CC(=O)OCC(=O)[C@@]1(O)[C@H](C)C[C@H]2[C@@H]3C=C(C)C4=Cc5c(cnn5-c5ccccc5)C[C@]4(C)[C@@H]3[C@@H](O)C[C@@]21C`: the Potency entry in assay [1] and in assay [6] was “inactive” throughout. The Potency is 13.2 µM (active) in assay [2]; 21.7 µM (active) in assay [14]; 13.2 µM (active) in assay [3]; 19.3 µM (active) in assay [15]; 16.6 µM (active) in assay [4]; 18.7 µM (active) in [5]. The Potency in assay [8] is 18.7 µM (active); in assay [9], 10.4 µM (active); in assay [16], 13.1 µM (active); in assay [17], 2.93 µM (active); in assay [10], 32.9 µM (active); in [11], 13.1 µM (active). The Potency in [12] was 18.5 µM (active); in assay [13], 23.3 µM (active); in assay [18] it was 13.1 µM (active).
`CC[C@H](CO)Nc1nc(NCc2ccccc2)c2ncn(C(C)C)c2n1`: the Potency entry in assay [2], in assay [3], in assay [5] and in assay [6] was “inactive” throughout. The Potency in assay [19] is 20.9 µM (active).
Turning to `CCc1cc2c(cc1N1CCC(N3CCOCC3)CC1)C(C)(C)c1[nH]c3cc(C#N)ccc3c1C2=O`, the Potency result in [1], in assay [14], in assay [3], in assay [4], in assay [5] and in assay [6] was “inactive” each time. The Potency entry in assay [8] is “inactive”.
`CC(C)Nc1cc(C(F)(F)F)cc2nc(NC(=O)c3cccnc3)nn12`: the Potency result in assay [19], in [14], in [3], in assay [15], in [4] and in [5] was “inactive” throughout. In addition, the Potency entry in assay [6], in [7] and in assay [8] was “inactive” throughout.
Turning to `COc1cc2c(Nc3ccc(NC(=O)c4ccccc4)cc3)ncnc2cc1OCCCN1CCOCC1`, the Potency in assay [2] is 26.4 µM (active); in assay [19], 0.743 µM (active); in [15] it was 27.3 µM (active); in [4] it was 33.2 µM (active). For the same compound, the Potency entry in [6] and in assay [7] was “inactive” throughout.
For the compound `C[C@]12CC[C@H](O)CC1=CCC1C2CC[C@]2(C)C(n3cnc4ccccc43)=CCC12` (stereo partly drawn), the Potency entry in assay [14], in [3], in assay [4], in assay [5], in assay [6] and in assay [7] was “inactive” each time.
Turning to `C=C1C(=CC=C2CCCC3(C)[C@@H]([C@H](C)C=CC=CC(O)(CC)CC)CC[C@@H]23)C[C@@H](O)C[C@@H]1O` (stereo partly drawn), the Potency in assay [2] was 14.8 µM (active); in assay [19] it was 14.8 µM (active); in assay [15] it was 24.3 µM (active); in assay [4] it was 26.4 µM (active); in [8], 18.7 µM (active). Besides, the Potency result in assay [3], in assay [5] and in [6] was “inactive” in each case.
As to `C=CC(=O)Nc1cccc(Oc2nc(Nc3ccc(N4CCN(C)CC4)cc3)ncc2Cl)c1`, the Potency in [1] is 3.83 µM (active); in assay [19], 2.64 µM (active); in assay [14], 17.2 µM (active); in assay [3], 3.72 µM (active); in [15], 3.06 µM (active); in assay [4] it was 20.9 µM (active). In addition, the Potency in assay [5] was 7.43 µM (active); in assay [6] it was 16.6 µM (active); in [7], 18.7 µM (active); in assay [8], 11.8 µM (active); in [9], 8.27 µM (active); in assay [16] it was 16.5 µM (active). Also, the Potency in [17] was 1.31 µM (active); in [10] it was 16.5 µM (active); in [11], 6.57 µM (active); in [12], 18.5 µM (active); in [13], 18.5 µM (active).
In the case of `CC(C)(O)CCc1ccc(OCc2cc(-c3cccc(OC(F)F)c3)c3ncccc3c2)cc1`, the Potency in [2] is 18.7 µM (active). Moreover, the Potency result in [19], in [14], in assay [3], in assay [4], in assay [5] and in assay [6] was “inactive” throughout. Moreover, the Potency entry in assay [7] and in [8] was “inactive” throughout.
On to `COc1cc(C(C)C)c2c(c1)S(=O)(=O)N(COc1cc(=O)n3cccc(OCCN4CCCCC4)c3n1)C2=O`, for which the Potency in [2] is 13.2 µM (active); in [4] it was 20.9 µM (active). For the same compound, the Potency result in assay [14], in assay [5], in assay [6] and in assay [7] was “inactive” throughout.
As to `N#Cc1c(O)c2c(-c3ccc(-c4ccccc4O)cc3)csc2[nH]c1=O`, the Potency result in assay [19], in assay [14], in assay [3], in assay [15], in [4] and in assay [5] was “inactive” in each case. For the same compound, in assay [6], the Potency result is “inactive”.
Consider `N#CCNC(=O)c1ccc(-c2ccnc(Nc3ccc(N4CCOCC4)cc3)n2)cc1`, for which the Potency in assay [1] was 12.1 µM (active); in assay [14], 17.2 µM (active); in [4], 16.6 µM (active); in assay [5] it was 18.7 µM (active); in [8], 18.7 µM (active).
With `CC(C)(C)NC(=O)[C@H]1CN(Cc2cccnc2)CCN1C[C@@H](O)C[C@@H](Cc1ccccc1)C(=O)N[C@H]1c2ccccc2C[C@H]1O`, the Potency in assay [1] was 15.2 µM (active); in [2] it was 1.05 µM (active); in assay [4], 1.48 µM (active); in [8] it was 3.72 µM (active). For the same compound, the Potency entry in assay [6], in [16], in [10], in assay [11] and in [13] was “inactive” in each case.
For the compound `Cc1c(C)n(Cc2ccc(-c3ccccc3C(=O)O)cc2)c2ccc(C(=O)N[C@@H](C)c3ccc([N+](=O)[O-])cc3)cc12`, the Potency in assay [1] is 3.04 µM (active); in [2] it was 0.187 µM (active); in assay [14] it was 0.769 µM (active); in [15], 2.73 µM (active); in [4], 1.66 µM (active); in assay [5], 18.7 µM (active). Further, the Potency result in assay [3], in assay [6], in assay [7], in [9], in assay [17] and in assay [10] was “inactive” each time. Further, the Potency entry in assay [11], in assay [12] and in [13] was “inactive” each time.
`O=C(C=Cc1cccnc1)NCCCCC1CCN(C(=O)c2ccccc2)CC1`: the results for the Potency in assay [1] and in assay [8] were 0.482 µM (active) and 0.118 µM (active), respectively. For the same compound, the Potency entry in [6], in assay [9], in [17], in assay [10], in assay [11] and in assay [12] was “inactive” each time. In [13], the Potency result was “inactive”.
